# Bioassay records as filed in PubChem.
# Rows were chosen to be rich in hits. Some 19% of all compounds tested hit in one or more screens of this group.
# SARS PLpro yeast: blocks SARS-CoV papain-like protease in a yeast assay; S. cerevisiae expressing SARS-CoV PLpro, growth rescue; Potency, µM (top dose mostly 32.9 µM), for inactives: top-dose activity, positive = growth rescue, hits mostly activators; 330,000 tested, 0.19% active; calls by dose curve; also: potency is read from the fitted curve at half-maximal effect; 0% is about no effect; nearly all actives have a fitted effect of over 55% in size
# Pf growth 96h: P. falciparum growth inhibition at 96 hour, primary screen for plastid delayed-death inhibitors; P. falciparum luciferase reporter growth, 96 h; Potency, µM (titrated, usually from 28.7 µM), without a hit: top-dose activity change, negative = inhibition, hits mostly inhibitors; 320,000 tested, 6.9% active; also: potency is read from the fitted curve at half-maximal effect; % is scaled to controls: 0 for no effect and ±100 for the full control effect
#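 Delayed-death screen, second-generation endpoint: infected erythrocytes, 2% hematocrit, 0.05% parasitemia final; 96 hours at 37 C, 5% CO2; luciferase detection reagent; luminescence decrease equals reduced growth.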
# Pf growth 48h: inhibits P. falciparum growth in the first generation, 48 h | P. falciparum luciferase growth in erythrocytes, 48 h | 310,000 tested, 5.9% active | AID 504832 | Potency, µM (series often up to 28.7 µM), for inactives: at the highest dose activity change, negative = inhibition, actives largely listed as inhibitors; also: potency is read from the fitted curve at half-maximal effect; % is scaled to controls: 0 for no effect and ±100 for the full control effect
#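 Cell-based growth assay: transgenic P. falciparum expressing firefly luciferase, cultured in red cells within RPMI 1640 containing 0.5% w/v Albumax, 24 mM bicarbonate and gentamycin. A drop in luciferase activity indicates inhibition.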
# Cycloheximide cs: affects cycloheximide protein synthesis inhibition readout, counter-screen | cell reporter, cycloheximide protein synthesis inhibition counterscreen | 300,000 tested, 12% active | AID 2314 | max response, %; in the data active = max response mostly above about 13%, no sharp cut-off; inactive = mostly below about 14%; also: read at 38.3 µM for the half of the compounds with a filed dose; 0% is about no effect
# AMA1-RON2 inh: inhibitors of Plasmodium falciparum AMA1-RON2 interaction; AlphaScreen AMA1-biotinylated RON2 peptide binding; 360,000 tested, 0.2% active; Potency, µM (doses to about 58.2 µM), for the others: top-dose activity change, negative = inhibition, usual class: inhibitors; AID 720542;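 also: potency is read from the fitted curve at half-maximal effect; 0% = vehicle wells and -100% = peptide control; nearly all actives have a fitted effect of over 45% in size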
#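 AMA1 (3D7) with his tag at 25 nM final met compounds first, then biotinylated RON2 peptide at 25 nM; detection used donor plus acceptor beads, 10 µg/mL apiece, read by AlphaScreen after 30 min at room temperature.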
# Shiga inhibitor: blocks Shiga toxin action in Vero cells. inhibition, % at 38.7 µM. Vero cells, Shiga toxin protein synthesis inhibition reporter. 290,000 tested, 9.2% active. AID 2315; in the data active = inhibition mostly above about 28%, no sharp cut-off; inactive = mostly below about 43%; also: 0% is about no effect
# * hit, by the source's call; ? = inconclusive; / = no result given; [ ] = remark or other dose. Unless noted, calls follow the shape of the dose curve; as a rule, active = well fitted curve in the direction sought with a large enough effect; inconclusive = small, poorly fitted or top-dose-only effect, or another doubt; inactive = no such curve, though single readings can be large; an effect the other way counts as inactive or inconclusive.
SMILES,SARS PLpro yeast,Pf growth 96h,Pf growth 48h,Cycloheximide cs,AMA1-RON2 inh,Shiga inhibitor
O=C(C1CCC(CNS(=O)(=O)c2cccs2)CC1)N1CCCCC1 (stereo unspecified),-7%,-5%,/,-3,-5%,-14
CCOC(=O)/C(C#N)=C/Nc1ccccc1NS(=O)(=O)c1ccc(C)c(C)c1,-1%,2.9µM*,?,-2,42%,-1
Cc1ccc(CNC(=O)C2CCC(=O)N(C3CC3)C2)cc1 (stereo unspecified),-2%,6%,15%,11,-5%,20
Cc1cccc(-c2cc3nc4c(c(N5CCCC(O)C5)n3n2)CCC4)c1 (stereo unspecified),-45%,-31%,6.6µM*,-2,-7%,-5
Nc1c(-c2ccc(Cl)cc2)cnn1-c1cccc([N+](=O)[O-])c1,1%,428%,32%,19*,-22%,87*
Cc1cc2nc(C3CCCN(C(=S)Nc4ccccc4C)C3)[nH]c2cc1C (stereo unspecified),-14%,28%,24%,33*,-5%,28
O=C(Nc1ccc2c(c1)OCCO2)C1c2ccccc2OCC(=O)N1Cc1ccccc1 (stereo unspecified),/,/,/,/,11%,/
CCc1c(C(=O)Nc2ccc(OC)c(Cl)c2)[nH]c(C)c1C(C)=O,1%,-6%,12µM*,-1,-10%,5
O=C(NC(c1ccccc1)c1ccccc1)c1cccc(S(=O)(=O)NCc2ccccc2)c1,-4%,?,?,-4,0%,13
NNC(=O)c1cccc(COc2ccc3c(c2)CCC3)c1,-16%,259%,257%,206*,53%,196*
CCOC(=O)c1ccc(CSc2ncn[nH]2)o1,-3%,/,-7%,-2,9%,2
CCOC(=O)c1ccc(NC(=O)c2nn(CC)cc2Br)cc1,-19%,34%,-16%,35*,-2%,53*
CN1CCc2c(sc(NC(=O)CSc3ccc(F)cc3)c2-c2nc3ccccc3s2)C1,/,/,/,-6,/,-13
O=C(CCc1nnc(CCCCc2ccccc2)o1)NCCn1cccn1,0%,-14%,1%,-1,2%,-19
CCCN1CCC(=O)N(C(CSc2ccc(Br)cc2)c2ccccc2)CC1 (stereo unspecified),/,/,/,50*,/,77*
CCCCc1ccc(-c2nc(-c3ccncc3)no2)cc1,3%,23%,218%,39*,-6%,73*
O=C(Nc1cccnc1)c1ccc(Oc2ccccc2)cc1,-15%,/,135%,34*,32%,38*
O=C(/C=C/c1ccco1)c1ccccc1O,0%,-6%,26%,33*,?,59*
Nc1c(-c2ccccc2)cnn1-c1cccc([N+](=O)[O-])c1,-2%,70%,53%,31*,-7%,81*
CCOC(=O)c1ccc(N2CCN(C(C)=O)CC2)c(NC(=O)c2cccnc2)c1,0%,23%,4%,-2,-4%,3
COc1cc(/C=C/C(=O)OC(C)C(=O)c2ccccc2)cc(OC)c1OC (stereo unspecified),0%,?,?,/,-13%,/
COc1cc(NC(=S)Nc2ccc3c(c2)OCCO3)cc(OC)c1OC,1%,25%,16%,32*,12%,69*
CCOC(=O)C1=C(CNCc2ccc(F)cc2)NC(=O)NC1c1cccc([N+](=O)[O-])c1 (stereo unspecified),0%,?,?,-2,64%,-5
CCN(CC)S(=O)(=O)c1cc(NC(=O)CSc2nccn2C)ccc1C,0%,18%,4%,16*,-10%,103*
CS(=O)(=O)N1CCc2cc(C(=O)Nc3ccc(O)cc3)ccc21,-3%,?,-7%,-3,-1%,-9
SMILES,SARS PLpro yeast,Pf growth 96h,Pf growth 48h,Cycloheximide cs,AMA1-RON2 inh,Shiga inhibitor
CC(=O)N/N=C/C1=CCC2CC1C2(C)C (stereo unspecified),-11%,7%,-5%,3,0%,-6
COc1cc(/C=C2\C(=N)N3N=CSC3=NC2=O)ccc1OS(=O)(=O)c1ccccc1[N+](=O)[O-],-1%,4.1µM*,-12%,8,36%,43
COCCNC(=O)C1(C)CCCN(C(=O)c2c(-c3ccccc3)noc2C)C1 (stereo unspecified),/,/,/,/,9%,/
CCCN(CCC)CCNc1c(NC2CCN(C(=O)OCC)CC2)c(=O)c1=O,-8%,?,/,-3,0%,0
Nc1cc(Cl)nc(N/N=C/c2ccccc2[N+](=O)[O-])n1,6%,6.6µM*,130%,47*,2%,87*
O=C(Nc1cccnc1)c1ccc(COc2ccccc2Br)cc1,-8%,-3%,?,24*,3%,32
CN(C(=O)CSc1nnc(-c2ccncc2)n1Cc1ccccc1)C1CCS(=O)(=O)C1 (stereo unspecified),0%,25%,14%,-3,/,-3
Cc1cccc(NC(=S)NC2CC3CCCC(C2)N3Cc2cccs2)c1 (stereo unspecified),7%,10µM*,?,1,-15%,-10
CCc1cc(C(=O)NNC(=S)Nc2cccc(C)c2)cs1,?,77%,135%,28*,76%,66*
O=C(N/N=C/c1ccc(OC(F)F)cc1OC(F)F)NC1CCCCC1,-10%,?,10µM*,3,5%,29
CS(=O)(=O)N1CCN(c2ccccc2NC(=O)c2ccc(Br)o2)CC1,0%,37%,12%,-5,21%,7
CCCNC(=O)c1ccc(N2CCC3(CC2)CC(c2cccc(Br)c2)=NO3)c([N+](=O)[O-])c1,-6%,6.6µM*,?,2,-6%,-4
CCS(=O)(=O)N1CCC(C(=O)Oc2ccc(C)c(C)c2)CC1,3%,56%,5%,-1,-2%,-2
CCN(C(=O)C1CCN(S(=O)(=O)c2ccc3c(c2)oc(=O)n3C)CC1)c1cccc(C)c1,-8%,?,/,-3,11%,-11
O=C(c1ccccc1)c1c[nH]c(C(=O)NNc2ccccc2)c1,-2%,-11%,-14%,-2,?,21
CSc1nc2ccccc2c(=O)n1C1CCOC(C)(C)C1 (stereo unspecified),-7%,68%,27%,-4,-4%,-5
O=[N+]([O-])c1cc2c(cc1Br)-c1ccccc1C2,/,/,/,/,-29%,/
O=C(O)c1ccc(SCc2cnc(Cl)s2)cc1,-18%,57%,-8%,-2,-1%,-12
CC(=O)N/N=C/c1ccc([N+](=O)[O-])o1,/,12µM*,?,/,/,/
COc1ccccc1NS(=O)(=O)c1cccc(NC(=O)CCNC(=O)c2ccccc2OC)c1,0%,12µM*,9.3µM*,/,4%,/
COc1cc2c(cc1NC(=O)C(C)OC(=O)C1CC(=O)N(Cc3ccco3)C1)oc1ccccc12 (stereo unspecified),-1%,123%,/,38*,-14%,73
O=C(CN1CCN(C(c2ccccc2)c2ccccc2)CC1)N1CCN(c2ccccc2)CC1,0%,?,12µM*,-2,-18%,-4
CCCS(=O)(=O)NCc1cn2c(C)csc2n1,4%,97%,99%,32*,30%,49*
Fc1ccc(/C=N/Nc2ncnc3nc[nH]c23)cc1F,1%,9.3µM*,?,73*,43%,99*
Cc1cc(S(=O)(=O)N2CCN(c3ccccc3F)CC2)ccc1-n1cnnn1,-2%,12µM*,-14%,-4,9%,3
COc1ccc(CC(CC(=O)O)C(=O)Nc2ccc(Cl)c(Cl)c2)cc1 (stereo unspecified),-8%,9%,15%,-4,-9%,0
O=C(CN1CCN(C(=O)CNC(=O)c2ccc(-c3ccccc3)cc2)CC1)Nc1ccccc1Cl,/,/,/,/,6%,/
c1ccc(Cn2ccnc2C2OCCO2)cc1,/,/,/,/,-10%,/
